In PubChem BioAssay (Tox21):
Inconclusive results are not listed. Active and inactive are the calls of the source. Unless noted, calls come from the whole dose curve; as a rule, active = well fitted curve in the direction sought with a large enough effect in the repeat runs; inconclusive = weak or mixed curves; inactive = no such curve, though single readings can be large; an effect the other way counts as inactive or inconclusive.

Experiments:
[1] = qHTS assay to identify small molecule antagonists of the estrogen related receptor (ERR) signaling pathway from Tox21 library - cell viability counter screen (AID 1224834); conditions: ERR reporter cells viability, CellTiter-Fluor, 17.5 h; series mostly up to 92.4 µM; note: nearly all actives have a fitted effect of over 30% in size; note: potency is the fitted concentration of half-maximal effect
How it was run: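 CellTiter-Fluor fluorescence measured; ERR cells; 17.5 h compound incubation at 37 C; 30 min reagent step.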

[2] = target: Luciferin 4-monooxygenase (Photinus pyralis) (UniProt P08659); assay: qHTS assay to identify small molecule inhibitors of firefly luciferase (AID 1224835); note: nearly all actives have a fitted effect of over 25% in size; conditions: purified P. pyralis luciferase, luminescence inhibition; series mostly up to 115 µM
Chain of Luciferin 4-monooxygenase (Photinus pyralis) (P08659 whole entry, looked up): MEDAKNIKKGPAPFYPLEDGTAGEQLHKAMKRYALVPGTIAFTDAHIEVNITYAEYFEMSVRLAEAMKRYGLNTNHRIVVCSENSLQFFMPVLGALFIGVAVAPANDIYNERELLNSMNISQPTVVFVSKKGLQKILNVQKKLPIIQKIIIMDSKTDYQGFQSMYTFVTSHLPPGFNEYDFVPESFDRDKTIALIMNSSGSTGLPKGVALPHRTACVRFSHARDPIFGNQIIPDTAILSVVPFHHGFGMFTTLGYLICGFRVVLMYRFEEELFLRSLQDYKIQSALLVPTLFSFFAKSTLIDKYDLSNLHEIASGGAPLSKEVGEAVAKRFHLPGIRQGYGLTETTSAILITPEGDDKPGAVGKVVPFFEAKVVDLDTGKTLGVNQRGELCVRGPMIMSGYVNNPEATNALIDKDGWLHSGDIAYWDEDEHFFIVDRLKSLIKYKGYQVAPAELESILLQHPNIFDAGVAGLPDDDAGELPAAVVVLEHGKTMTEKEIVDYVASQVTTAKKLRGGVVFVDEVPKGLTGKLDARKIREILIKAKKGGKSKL
How it was run: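 Quantitative HTS format; KM concentrations of both substrates. Purified P. pyralis FLuc activity quantified from luminescence images.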

[3] = qHTS assay to identify small molecule agonists of the constitutive androstane receptor (CAR) signaling pathway - cell viability counter screen (AID 1224836); conditions: HepG2-CYP2B6-hCAR viability, CellTiter-Fluor, 23 h, PK11195 added to every well; series mostly up to 92.4 µM; note: nearly all actives have a fitted effect of over 45% in size
How it was run: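 Multiplexed viability check: HepG2-CYP2B6-hCAR cells, 15-point compound dosing, 0.75 uM PK11195 final, 23 h at 37 C, CellTiter-Fluor fluorescence.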

[4] = qHTS assay to identify small molecule antagonists of the constitutive androstane receptor (CAR) signaling pathway - cell viability counter screen (AID 1224837); conditions: HepG2-CYP2B6-hCAR viability, CellTiter-Fluor, 23 h, co-treated with 50 nM CITCO; series mostly up to 92.4 µM; note: nearly all actives have a fitted effect of over 45% in size
How it was run: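 Using CellTiter-Fluor, viability is scored in HepG2 cells stably carrying hCAR and a 2.2kb CYP2B6 reporter after 23 hr compound exposure across 15 concentrations, with CITCO present at 50 nM.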

[5] = qHTS assay to identify small molecule antagonists of the estrogen related receptor signaling pathway with the pleiotropic PPARgamma coactivator (PGC) from Tox21 10K library - cell viability counter screen (AID 1224840; active = well fitted cell-killing curve with a large enough effect in the repeat runs, not every such curve was filed as active; note: nearly all actives have a fitted effect of over 40% in size); conditions: PGC/ERR reporter cells viability, CellTiter-Fluor, 17.5 h; series mostly up to 92.4 µM
How it was run: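 Here the PGC/ERR cells serve as a cytotoxicity control: they are exposed to compounds for 17.5 hours at 37 C, and live-cell signal is quantified using CellTiter-Fluor fluorescence.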

[6] = target: Nuclear receptor subfamily 1 group I member 3 (Homo sapiens) (UniProt Q14994); assay: qHTS assay to identify small molecule agonists of the constitutive androstane receptor (CAR) signaling pathway (AID 1224839); conditions: HepG2 hCAR CYP2B6-luciferase, agonist mode, 24 h; series mostly up to 92.4 µM;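 note: HepG2 cells stably carrying human CAR and a CYP2B6 luciferase reporter; nearly all actives have a fitted effect of over 15% in size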
Chain of Nuclear receptor subfamily 1 group I member 3 (Homo sapiens) (Q14994 whole entry, looked up): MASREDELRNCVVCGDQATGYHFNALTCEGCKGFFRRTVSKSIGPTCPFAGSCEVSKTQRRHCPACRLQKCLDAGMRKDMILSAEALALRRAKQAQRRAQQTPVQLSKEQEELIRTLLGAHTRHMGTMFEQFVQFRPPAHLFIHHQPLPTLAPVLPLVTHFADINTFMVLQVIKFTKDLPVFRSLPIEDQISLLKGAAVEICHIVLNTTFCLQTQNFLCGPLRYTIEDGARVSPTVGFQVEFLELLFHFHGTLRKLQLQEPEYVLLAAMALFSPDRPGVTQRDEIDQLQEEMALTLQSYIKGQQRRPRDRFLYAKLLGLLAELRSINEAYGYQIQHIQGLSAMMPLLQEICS
How it was run: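 Using human hepatoma HepG2 cells engineered with hCAR and a CYP2B6-2.2kb reporter, 15-concentration compound series were incubated 24 h alongside PK11195 at 0.75 uM final, with luminescence quantified afterwards.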

[7] = target: Thyrotropin receptor (Homo sapiens) (UniProt P16473); assay: qHTS assay to identify small molecule agonists of the thyroid stimulating hormone receptor (TSHR) signaling pathway (AID 1224843; calls by dose curve; note: nearly all actives have a fitted effect of over 45% in size); conditions: TSHR-HEK293 cells, cAMP HTRF, agonist mode, 30 min; series mostly up to 92.4 µM
Chain of Thyrotropin receptor (Homo sapiens) (P16473 whole entry, looked up): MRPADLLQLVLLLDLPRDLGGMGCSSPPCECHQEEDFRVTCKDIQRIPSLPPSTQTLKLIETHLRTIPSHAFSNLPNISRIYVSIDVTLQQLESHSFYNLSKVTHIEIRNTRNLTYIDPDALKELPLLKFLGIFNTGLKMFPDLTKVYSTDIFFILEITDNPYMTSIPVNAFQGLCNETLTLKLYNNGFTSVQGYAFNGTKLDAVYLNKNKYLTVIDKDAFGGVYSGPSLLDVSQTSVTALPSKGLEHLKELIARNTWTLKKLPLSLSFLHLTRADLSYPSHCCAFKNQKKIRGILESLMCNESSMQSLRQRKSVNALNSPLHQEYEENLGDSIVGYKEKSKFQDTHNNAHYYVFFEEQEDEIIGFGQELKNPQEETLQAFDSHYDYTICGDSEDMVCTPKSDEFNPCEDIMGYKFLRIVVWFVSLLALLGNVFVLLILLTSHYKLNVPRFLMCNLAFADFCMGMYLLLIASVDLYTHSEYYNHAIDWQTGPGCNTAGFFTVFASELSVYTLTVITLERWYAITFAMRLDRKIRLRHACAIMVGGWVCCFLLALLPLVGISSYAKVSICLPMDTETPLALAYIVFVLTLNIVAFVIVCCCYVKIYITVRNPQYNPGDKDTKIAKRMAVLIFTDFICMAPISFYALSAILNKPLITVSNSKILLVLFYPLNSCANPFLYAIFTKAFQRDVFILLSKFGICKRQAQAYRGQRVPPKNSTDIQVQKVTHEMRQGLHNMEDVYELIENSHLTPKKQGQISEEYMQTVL
How it was run: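 TSHR-expressing HEK293 cells (800 per well) were exposed to compounds for 30 min at room temperature. cAMP was then detected by HTRF competition with cAMP-d2 and anti-cAMP cryptate, read after 1 h at room temperature. Fifteen concentrations, triplicate.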

[8] = qHTS assay to identify small molecule antagonists of the estrogen related receptor signaling pathway with the pleiotropic PPARgamma coactivator (PGC) from Tox21 10K library (AID 1224841; call rule not given here; note: actives are mostly falling curves and most rising ones were filed inactive; nearly all actives have a fitted effect of over 50% in size); conditions: PGC/ERR reporter cell line, ONE-Glo luciferase, 18 h; series mostly up to 92.4 µM
How it was run: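 Each well held 2,000 PGC/ERR cells, pre-incubated six hours (37 C, 5% CO2). Test substances in DMSO were added by pin tool and left for 18 h at 37 C before luciferase detection by One-Glo.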

[9] = qHTS assay to identify small molecule agonists of the estrogen related receptor signaling pathway with the pleiotropic PPARgamma coactivator (PGC) from Tox21 10K library (AID 1224842); conditions: PGC/ERR reporter cell line, luciferase ONE-Glo, 18 h; series mostly up to 92.4 µM; note: nearly all actives have a fitted effect of over 15% in size
How it was run: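 PGC/ERR reporter cells (NTP line) were seeded 2,000 per well, rested 6 h at 37 C/5% CO2, then pin-dosed with compounds in DMSO for 18 h at 37 C; luciferase read by One-Glo luminescence after 30 min at room temperature.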
% is set by controls: 0 for no effect and ±100 for the full control effect.

CCN[C@@H]1C[C@H](N)[C@@H](OC2OC(CN)=CCC2N)[C@H](O)[C@H]1O[C@H]1OC[C@](C)(O)[C@H](NC)[C@H]1O (stereo partly specified)
inactive: viability change, negative = cytotoxic [1] 5.78% [at 0.349 µM] | activity change, negative = inhibition [2] -1.17% [at 0.435 µM] | viability change, negative = cytotoxic [3] 2.22% [at 0.349 µM] | activity change, negative = cytotoxicity [4] 0.22% [at 0.349 µM] | viability change, negative = cytotoxic [5] -0.298% [at 0.349 µM]

NC(=O)N1c2ccccc2CC(=O)c2ccccc21
inactive: Potency [1] | Potency [2] | outcome [3] | Potency [6] | outcome [5] | Potency [7]

CC(C)CCCO
inactive: Potency [1] | Potency [2] | outcome [3] | outcome [5] | Potency [7]

CCCCc1nc(Cl)c(CO)n1Cc1ccc(-c2ccccc2-c2nn[nH]n2)cc1
inactive: Potency [1] | outcome [3] | outcome [4] | Potency [6] | outcome [5]

Nc1ccn([C@@H]2O[C@H](CO)[C@@H](O)C2O)c(=O)n1 (stereo partly specified)
inactive: Potency [1] | outcome [3] | outcome [4] | Potency [6] | outcome [5] | Potency [8] | Potency [9]

CCN(Cc1ccccc1)c1ccccc1
inactive: Potency [2] | Potency [9] | Potency [7]
active: Potency [1] 24 µM

CCCn1cc[n+](C)c1C
inactive: Potency [1] | Potency [2] | outcome [3] | outcome [5]
